Drawing on PubChem BioAssay (NCI), this text covers growth for 14 compounds.

Structures are written as SMILES. About 83,000 compounds went through this panel and 20% of them were active in at least one assay; those are over-represented in the sample as a whole.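 Assay: single dose, 48 h. Readout: percent growth (0 = no net growth; negative = cell death). Active: <10.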 A number with no mark means an inactive call. Active and inactive are the calls of the source.

What all share (assay): NCI-60 one-dose screen, 48 h (100 = growth as untreated, 0 = no growth, -100 = all killed)
Holding throughout (settings): 10 µM unless noted

Experiment [1] deals with T-47D breast.
For experiment [2], the system named is BT-549 breast.
The test system of experiment [3] is MDA-MB-435 melanoma.
Experiment [4] has as its system SW-620 colon.
For experiment [5], the system named is MCF7 breast.
In experiment [6] the test system is HCT-116 colon.
Experiment [7] deals with HCC-2998 colon.
Experiment [8] deals with KM12 colon.

Turning to `O=c1[nH]c2cc(Cl)ccc2n1C1CCN(c2ccc3nnc(Cl)n3n2)CC1`, the growth in experiment [1] was 86.6%; in experiment [2] it was 94.2%; in experiment [3], 98.4%; in experiment [4], 93.4%; in experiment [5] it was 81.1%; in experiment [6], 106%. The growth in experiment [7] is 100%; in experiment [8], 96.5%.
Consider `COc1cc2c3c(n(CCCN4CCCCC4)c(=O)c2cc1OC)-c1cc2c(cc1C3=O)OCO2`, for which the growth in experiment [1] is -64.6% (active); in experiment [2] it was -59.7% (active); in experiment [3], -81.4% (active); in experiment [4] it was -92.5% (active); in experiment [5], -75.5% (active); in experiment [6], -71.9% (active). The growth was -86.8% (active) in experiment [7] and -85.4% (active) in experiment [8].
Take `CN1CCN(c2ccc3c(C(N)=O)c(NC(=O)c4ccc(C(C)(C)C)cc4)sc3c2)CC1`: the growth in experiment [1] is 92.3%; in experiment [2] it was 89.9%; in experiment [3] it was 95.1%; in experiment [4] it was 43.6%; in experiment [5], 39.7%; in experiment [6] it was 37.6%. The results for the growth in experiment [7] and in experiment [8] were 96.2% and 81.7%, respectively.
Take `CCC(C)[C@H]1OC(=O)[C@H](C(C)C)N(C)C(=O)[C@@H](C(C)C)OC(=O)[C@H](C(C)C)N(C)C(=O)[C@@H](C(C)CC)OC(=O)[C@H](C(C)C)N(C)C1=O` (some centres not stated): the growth in experiment [1] is 3.65% (active); in experiment [2], 0.725% (active); in experiment [3], 16.1%; in experiment [4], 17.3%; in experiment [5] it was 8.27% (active); in experiment [6], 8.58% (active). Further, the growth in experiment [7] is 23.4%; in experiment [8] it was 15.7%.
Turning to `COc1ccc(/C=C/C(=O)c2nnn(-c3ccc(Br)cc3)c2C)cc1OC`, the growth was 66.4% in experiment [1]; 63.9% in experiment [2]; 61.3% in experiment [3]; 51.6% in experiment [4]; 12.9% in experiment [5]; 5.41% (active) in experiment [6]. Further, the values for the growth in experiment [7] and in experiment [8] were 83.7% and 66.7%, respectively.
Consider `c1ccc(-c2n(Cc3ccc4ccccc4c3)c3c4ccccc4c4ccccc4c3[n+]2Cc2ccc3ccccc3c2)cc1`, for which the growth in experiment [1] was -41.7% (active); in experiment [2], -69.9% (active); in experiment [3], -85.4% (active); in experiment [4], -75.4% (active); in experiment [5] it was -75% (active); in experiment [6], -61.6% (active). Also, the growth in experiment [7] was -90.8% (active); in experiment [8] it was -85.5% (active).
For `Cc1csc(Nc2cccc(Nc3nc(C)cs3)c2)n1`, the growth is 36.1% in experiment [1]; 73.7% in experiment [2]; 82.1% in experiment [3]; 88.6% in experiment [4]; 73.3% in experiment [5]; 56.5% in experiment [6]. In addition, the growth in experiment [7] was 90.3%; in experiment [8], 87.8%.
Take `COc1ccc(NC(=O)Cn2cc(CN3C(=O)c4ccc([N+](=O)[O-])cc4C3=O)nn2)cc1`: the growth in experiment [1] is 95.5%; in experiment [2], 111%; in experiment [3], 110%; in experiment [4] it was 97.5%; in experiment [5], 91.3%; in experiment [6], 109%. For the same compound, the growth in experiment [7] is 102%; in experiment [8], 106%.
On to `N/C(=N\c1nc2ccc([N+](=O)[O-])cc2s1)C(Cl)(Cl)Cl`, for which the growth in experiment [1] was 30.7%; in experiment [2], 93.3%; in experiment [3], 83.6%; in experiment [4] it was 70.5%; in experiment [5] it was 40%; in experiment [6], 53.9%. The growth is 74% in experiment [7] and 37.6% in experiment [8].
Take `C/C=C/[C@@H]1C=C[C@@H]2C[C@H](C)CC[C@H]2[C@]1(C)/C(O)=C1/C(=O)[C@H](CO)N(C)C1=O`: the growth in experiment [1] was 74.7%; in experiment [2], 75.2%; in experiment [3], 74.8%; in experiment [4], 52.5%; in experiment [5], 68.3%; in experiment [6], 61.4%. In addition, the growth was 57% in experiment [7] and 47.2% in experiment [8].
As for `O=S(=O)(Nc1ccc(-n2cnc3cc(-c4ccc(O)cc4)ccc32)cc1)C1CC1`, the growth in experiment [1] is 72.9%; in experiment [2], 91.9%; in experiment [3], 87.7%; in experiment [4] it was 102%; in experiment [5], 73.9%; in experiment [6], 92.7%. Further, the figures for the growth in experiment [7] and in experiment [8] were 103% and 68.7%, respectively.
Consider `COc1cc(CNC(=O)/C=C/c2ccccc2)ccc1OCC(=O)NO`, for which the growth was 99.6% in experiment [1]; 107% in experiment [2]; 102% in experiment [3]; 107% in experiment [4]; 89.9% in experiment [5]; 98.7% in experiment [6]. The growth in experiment [7] is 104%; in experiment [8] it was 99.3%.
On to `CC(C)C[C@H]1C(=O)O[C@H](C(C)C)C(=O)N(C)[C@@H](C(C)C)C(=O)O[C@H](C(C)C)C(=O)N(C)[C@@H](C(C)C)C(=O)O[C@H](C(C)C)C(=O)N1C`, for which the growth is 6.43% (active) in experiment [1]; 17.6% in experiment [2]; 21.9% in experiment [3]; 18.2% in experiment [4]; 13.8% in experiment [5]; 9.58% (active) in experiment [6]. For the same compound, the growth in experiment [7] is 23.1%; in experiment [8] it was 16.6%.
For the compound `CC(C)(C)OC(=O)N1CCN(S(=O)(=O)/N=C2\NC(=O)NC2=C(Cl)Cl)CC1`, the growth in experiment [1] was 75.3%; in experiment [2] it was 101%; in experiment [3], 103%; in experiment [4], 34.3%; in experiment [5] it was 79.7%; in experiment [6] it was 98%. Further, the figures for the growth in experiment [7] and in experiment [8] were 75% and 107%, respectively.
